Only some compounds are listed: those with a hit (about 9.4% of all), similar ones and a draw of the others.
NPC1 promoter act – activates the NPC1 promoter; Huh7 NPC1 promoter luciferase reporter, 24 h; Potency, µM (highest dose often 9.22 µM), for inactives: top-dose activation, usual class: activators; 320,000 compounds, 2.4% hits; further: % of control where 0% means no effect; nearly all actives have a fitted effect of over 60% in size
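Luciferase expression driven by the NPC1 promoter was measured in stably transfected Huh7 cells after a 24 h compound incubation, using a luciferase reagent and a luminescence read.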
ELG1 genotox – induces genotoxicity in HEK293T cells with luciferase-tagged ELG1. Potency, µM (top dose mostly 46 µM), without a hit: at the highest dose activity change, positive = activation, most hits filed as activators. AID 504466. 330,000 compounds, 1.3% hits. HEK293T ELG1-luciferase reporter, luminescence, 16 h; further: % of control where 0% means no effect; nearly all actives have a fitted effect of over 60% in size
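Quantitative HTS format in 1536-well plates. HEK293T ELG1-luciferase reporter cells receive test compound and are incubated 16 hr at 37 °C, 5% CO2; ONE-Glo added, 30 min room temperature, then luminescence read.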
Rab9 promoter act – activates the Rab9 promoter; 320,000 compounds, 2.8% hits; AID 485297; Potency, µM (doses to about 9.22 µM), without a hit: at the top dose activation, negative = inhibition, usual class: activators; Huh7 Rab9 promoter-luciferase reporter, luminescence, 24 h; further: % of control where 0% means no effect; nearly all actives have a fitted effect of over 60% in size
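Steps: seed 1500 Huh7 Rab9-luc cells per well, rest 2 h at 37 °C; add compound in DMSO; incubate 24 h; add luciferase reagent, 10 min ambient; read luminescence.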
SMN2 splice enh – enhancers of SMN2 splice variant expression | HEK293 SMN2-luciferase splicing reporter, luminescence, 30-36 h | Potency, µM (titrated, usually from 46.1 µM), for inactives: top-dose activity change, positive = activation, actives largely listed as activators | 210,000 compounds, 2.8% hits | AID 1458; further: % of control where 0% means no effect; nearly all actives have a fitted effect of over 55% in size
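HEK293 cells carry an SMN2 […]–luciferase reporter in which exon 7 inclusion puts luciferase in frame. Cells were plated 10-12 h before compound addition, then incubated 30-36 h at 37C. ONE-Glo luminescence was read; sodium butyrate at 4.5 mM final served as control.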
ELG1 DNA repair – inhibitors of ELG1-dependent DNA repair in HEK293T cells; Potency, µM (titrated, usually from 46.1 µM), for the others: at the top dose activity change, negative = inhibition, actives largely listed as inhibitors; HEK293T ELG1-luciferase reporter, luminescence, 16 h; DNA damage induced by 5-fluorouridine; 330,000 compounds, 2.3% hits; further: on the % scale 0 is the no-effect control and ±100 the full control effect; nearly all actives have a fitted effect of over 55% in size
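Cells (2,000 per well) received 5-fluorouridine plus test compound or DMSO and were incubated 16 hr at 37 °C, 5% CO2. Luciferase activity was read by luminescence 30 min after ONE-Glo addition; signal suppression marked inhibition of damage-induced ELG1 function.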
FLuc modulator – firefly luciferase modulation, counter-screen for miR-21 project; purified FLuc, Km substrates, luminescence inhibition; Potency, µM (doses to about 57.5 µM), inactives show at the top dose activity change, negative = inhibition, hits mostly inhibitors; AID 588342; 360,000 compounds, 6.9% hits; P08659;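 further: plate controls were vehicle for no effect and reference inhibitor for full effect; nearly all actives have a fitted effect of over 55% in size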
Target sequence (P08659 whole entry, looked up): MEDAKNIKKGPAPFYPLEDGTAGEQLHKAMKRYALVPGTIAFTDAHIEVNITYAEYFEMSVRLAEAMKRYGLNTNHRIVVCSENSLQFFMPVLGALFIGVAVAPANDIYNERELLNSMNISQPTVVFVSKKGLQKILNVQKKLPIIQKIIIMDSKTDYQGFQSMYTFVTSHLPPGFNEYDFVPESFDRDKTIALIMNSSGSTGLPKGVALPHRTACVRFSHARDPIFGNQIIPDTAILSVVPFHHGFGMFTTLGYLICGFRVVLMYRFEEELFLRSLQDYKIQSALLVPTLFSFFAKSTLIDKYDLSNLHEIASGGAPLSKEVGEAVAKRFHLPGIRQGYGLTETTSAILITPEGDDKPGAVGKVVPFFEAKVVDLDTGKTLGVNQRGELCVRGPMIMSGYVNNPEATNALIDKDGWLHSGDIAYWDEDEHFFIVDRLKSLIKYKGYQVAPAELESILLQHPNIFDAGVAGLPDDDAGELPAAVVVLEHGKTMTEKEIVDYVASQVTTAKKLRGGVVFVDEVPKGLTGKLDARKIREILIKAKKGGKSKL
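Biochemical qHTS of compounds, final roughly 60 µM downward over six points, against 10 nM purified firefly luciferase using Km concentrations of substrates (10 uM D-luciferin, 10 uM ATP) in Tris acetate pH 7.5 buffer; luminescence output.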
An asterisk follows results filed as active. The call rests on the fitted dose curve; in most records, active means well fitted curve in the direction sought with a large enough effect; inconclusive means small, poorly fitted or top-dose-only effect, or another doubt; inactive means no such curve, though single readings can be large; an effect the other way counts as inactive or inconclusive. Potency means the concentration at half of the fitted maximal effect.

Results for COC(=O)c1[nH]c2ccccc2c1NC(=O)CN1CCN(C(=O)c2ccco2)CC1 ?
NPC1 promoter act: 8%; ELG1 genotox: -5%; Rab9 promoter act: 2%; SMN2 splice enh: -11%; ELG1 DNA repair: 21µM*; FLuc modulator: 2%

What do the screens show for `CCN(CCN1CCCC1)C(=O)c1cc(COc2ccccc2SC)on1`?
NPC1 promoter act: 2%; ELG1 genotox: 2%; Rab9 promoter act: -3%; ELG1 DNA repair: 16%; FLuc modulator: -1%

Results for OCc1cn(-c2ccccc2)nc1-c1ccc(-c2nn(-c3ccccc3)cc2CO)cc1 ?
NPC1 promoter act: -7%; ELG1 genotox: -8%; Rab9 promoter act: -6%; SMN2 splice enh: -13%; ELG1 DNA repair: inconclusive; FLuc modulator: 0%

Results for CC(C)NS(=O)(=O)c1ccc2nc(NC(=O)c3cncc(Br)c3)sc2c1 ?
FLuc modulator: 19µM*

How did Cc1ccc2nc(-c3ccc(NC(=O)CSCC(=O)O)cc3)sc2c1 do in these assays?
NPC1 promoter act: 4µM*; ELG1 genotox: inconclusive; Rab9 promoter act: 2.8µM*; ELG1 DNA repair: inconclusive; FLuc modulator: 1.7µM*

What do the screens show for `O=C(CNC(=O)c1ccccc1F)N/N=C/c1cc(Br)ccc1OCc1ccccc1`?
NPC1 promoter act: 2%; ELG1 genotox: -2%; Rab9 promoter act: 13%; SMN2 splice enh: 12%; ELG1 DNA repair: 8.2µM*; FLuc modulator: -1%

What do the screens show for `Cc1cc(C(=O)N/N=C/c2ccc(N(C)C)o2)cs1`?
NPC1 promoter act: 0%; ELG1 genotox: 18%; Rab9 promoter act: 4%; ELG1 DNA repair: -2%; FLuc modulator: inconclusive

How did CC#CCCCC(=O)Nc1cccc(C(=O)O)c1 do in these assays?
NPC1 promoter act: inconclusive; ELG1 genotox: 12%; Rab9 promoter act: 3.2µM*; SMN2 splice enh: inconclusive; ELG1 DNA repair: inconclusive; FLuc modulator: 24µM*

Results for COC(=O)Cc1ccc(NC(=O)c2ccc(NC(=O)c3ccco3)cc2)cc1 ?
NPC1 promoter act: -4%; ELG1 genotox: 2%; Rab9 promoter act: 7%; SMN2 splice enh: -45%; ELG1 DNA repair: -8%; FLuc modulator: -2%

Results for CCN(CC)S(=O)(=O)c1cc(C(=O)NC2=NCCS2)ccc1Cl ?
NPC1 promoter act: 6%; ELG1 genotox: 1%; Rab9 promoter act: -2%; SMN2 splice enh: -5%; ELG1 DNA repair: -4%; FLuc modulator: inconclusive

What do the screens show for `CCN1C=CC(=C2C(=O)c3ccccc3C2=O)C=C1`?
NPC1 promoter act: 0.0002µM*; ELG1 genotox: inconclusive; Rab9 promoter act: 0.0003µM*; SMN2 splice enh: 0.25µM*; ELG1 DNA repair: inconclusive; FLuc modulator: 0.085µM*

Results for CN1CCc2nc(NC(=O)c3cccc(S(=O)(=O)N4CCc5ccccc54)c3)sc2C1 ?
NPC1 promoter act: 0%; ELG1 genotox: 3%; Rab9 promoter act: -3%; SMN2 splice enh: 6%; ELG1 DNA repair: -2%; FLuc modulator: -11%

Results for CC(C)Oc1ccc(/C(O)=C2/C(=O)C(=O)N(CCN(C)C)C2c2ccco2)cc1 (configuration not stated) ?
NPC1 promoter act: 25%; ELG1 genotox: inconclusive; Rab9 promoter act: inconclusive; SMN2 splice enh: 28%; ELG1 DNA repair: inconclusive; FLuc modulator: 21µM*

Results for O=C(Nc1ccc(C(=O)Oc2ccccc2)c(O)c1)c1ccco1 ?
NPC1 promoter act: inconclusive; ELG1 genotox: inconclusive; Rab9 promoter act: 2.2µM*; SMN2 splice enh: inconclusive; ELG1 DNA repair: inconclusive; FLuc modulator: 7.6µM*

Results for O=c1c2c(nc3cc(-c4ccc(Cl)cc4)[nH]n13)CCS2 ?
NPC1 promoter act: 3.5µM*; ELG1 genotox: inconclusive; Rab9 promoter act: inconclusive; SMN2 splice enh: 13µM*; ELG1 DNA repair: inconclusive; FLuc modulator: 2.1µM*
